Assay results reported in PubChem BioAssay (EPA / NIEHS).
Calls of active or inactive are those of the source. The calls were made as follows: active = hit-call score of the fitted dose curve at least 0.9, where 1 is the maximum; inactive = score below 0.9.

Assays:
Details in all cases: mRNA level, 48 h; actives raise or lower the signal
[1] = read-out: JUN Transcription Factor, JUN (gene 3725); assay: LTEA_HepaRG_JUN: Life Technologies and Expression Analysis (LTEA) Assay for JUN Transcription Factor using HepaRG (AID 2283513)
Method in brief: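 Read-out is JUN transcript level by TaqMan qRT-PCR, normalized to ACTB, GAPDH and POLR2A, after 48 h chemical treatment of HepaRG cells. Concentration-response spanned eight half-log points up to 100 uM in 0.5% DMSO.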

[2] = read-out: Lipase C (LIPC), LIPC (gene 3990); assay: LTEA_HepaRG_LIPC: Life Technologies and Expression Analysis (LTEA) Assay for Lipase C (LIPC) using HepaRG (AID 2283514)
Method in brief: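 HepaRG, 48 h exposure, 8-pt half-log series from 100 uM in 0.5% DMSO, duplicates. Readout: LIPC mRNA by Fluidigm qRT-PCR, housekeeping-normalized (ACTB/GAPDH/POLR2A). Gain or loss fitted bidirectionally against DMSO baseline.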

[3] = read-out: Lipoprotein lipase (LPL), LPL (gene 4023); assay: LTEA_HepaRG_LPL: Life Technologies and Expression Analysis (LTEA) Assay for Lipoprotein lipase (LPL) using HepaRG (AID 2283515)
Method in brief: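 HepaRG, 48 h exposure, 8-pt half-log dilutions from 100 uM, 0.5% DMSO vehicle, duplicates; qRT-PCR (Fluidigm array) of LPL mRNA vs housekeeping genes; bidirectional curve fit relative to DMSO baseline.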

[4] = read-out: MicroRNA 122 (MIR122), gene 406906; assay: LTEA_HepaRG_MIR122: Life Technologies and Expression Analysis (LTEA) Assay for MicroRNA 122 (MIR122) using HepaRG (AID 2283516); also: the transcript read is the microRNA miR-122
Method in brief: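 Human liver HepaRG cultures receive test chemicals for 48 h at eight half-log concentrations from 100 uM. Expression is quantified by qRT-PCR with ACTB/GAPDH/POLR2A normalization and fitted bidirectionally against 0.5% DMSO.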

[5] = read-out: matrix metalloproteinase-10 (MMP10), MMP10 (gene 4319); assay: LTEA_HepaRG_MMP10: Life Technologies and Expression Analysis (LTEA) Assay for matrix metalloproteinase-10 (MMP10) using HepaRG (AID 2283517)
Method in brief: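 Transcript levels come from Fluidigm qRT-PCR normalized to three housekeeping genes, with curves fitted bidirectionally against 0.5% DMSO. Human HepaRG cells were dosed for 48 hours at concentrations up to 100 uM.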

[6] = read-out: MYC, MYC (gene 4609); assay: LTEA_HepaRG_MYC: Life Technologies and Expression Analysis (LTEA) Assay for MYC using HepaRG (AID 2283518)
Method in brief: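 qRT-PCR read-out of MYC transcript (Fluidigm TaqMan, housekeeping-normalized) after 48 h chemical exposure of HepaRG cells; eight concentrations, top 100 uM, half-log steps. Bidirectional curve fitting against 0.5% DMSO vehicle baseline.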

[7] = read-out: matrix metalloproteinase-3 (MMP3), MMP3 (gene 4314); assay: LTEA_HepaRG_MMP3: Life Technologies and Expression Analysis (LTEA) Assay for matrix metalloproteinase-3 (MMP3) using HepaRG (AID 2283519)
Method in brief: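 qRT-PCR read-out of MMP3 mRNA (normalised to three housekeeping genes) in HepaRG liver cells after 48 h chemical exposure; 8-point half-log series, top 100 uM, 0.5% DMSO vehicle. Bidirectional curve fitting against DMSO baseline.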

[8] = read-out: Paternally Expressed 10 (PEG10), PEG10 (gene 23089); assay: LTEA_HepaRG_PEG10: Life Technologies and Expression Analysis (LTEA) Assay for Paternally Expressed 10 (PEG10) using HepaRG (AID 2283520);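 as to AC50: differentiated HepaRG human liver cells in serum-free induction medium with 0.5% DMSO; PEG10 transcript by qRT-PCR normalised to ACTB GAPDH and POLR2A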
Method in brief: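 Human HepaRG cultures are dosed for 48 h across an eight-point half-log series starting at 100 uM, with 0.5% DMSO as vehicle and baseline. Gain or loss of PEG10 transcript is measured by qRT-PCR and fitted in both directions.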

[9] = read-out: Protein phosphatase 2A (PPP2R4), PTPA (gene 5524); assay: LTEA_HepaRG_PPP2R4: Life Technologies and Expression Analysis (LTEA) Assay for Protein phosphatase 2A (PPP2R4) using HepaRG (AID 2283522)
Method in brief: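 Cells were plated, cultured 48 h, switched to serum-free induction medium, then dosed for 48 h (8 points, max 100 uM, 0.5% DMSO). RNA was isolated and PPP2R4 expression measured by TaqMan qRT-PCR.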

[10] = read-out: Phosphatase and tensin (PTEN), PTEN (gene 5728); assay: LTEA_HepaRG_PTEN: Life Technologies and Expression Analysis (LTEA) Assay for Phosphatase and tensin (PTEN) using HepaRG (AID 2283523)
Method in brief: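 HepaRG, 48 h exposure, 8-pt half-log series from 100 uM top, 0.5% DMSO vehicle, duplicates. Readout: Fluidigm qRT-PCR of PTEN transcript; housekeeping normalization (ACTB, GAPDH, POLR2A). Gain or loss fitted relative to DMSO baseline.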

[11] = read-out: solute carrier (SLC22A1), SLC22A1 (gene 6580); assay: LTEA_HepaRG_SLC22A1: Life Technologies and Expression Analysis (LTEA) Assay for solute carrier (SLC22A1) using HepaRG (AID 2283524);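 as to AC50: differentiated human HepaRG liver cells in serum-free induction medium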
Method in brief: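 qRT-PCR readout (TaqMan, Fluidigm arrays) of SLC22A1 transcript, normalized to three housekeeping genes; bidirectional curve fit relative to 0.5% DMSO vehicle. Differentiated human HepaRG cells, 48 h chemical exposure, top concentration 100 uM, half-log steps, eight points.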

[12] = read-out: Pyruvate Dehydrogenase Kinase 4 (PDK4), PDK4 (gene 5166); assay: LTEA_HepaRG_PDK4: Life Technologies and Expression Analysis (LTEA) Assay for Pyruvate Dehydrogenase Kinase 4 (PDK4) using HepaRG (AID 2283525)
Method in brief: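 HepaRG (human liver line), 48 h chemical exposure, 8-pt half-log CRC top 100 uM, 0.5% DMSO vehicle, duplicates. Readout: TaqMan qRT-PCR of PDK4 mRNA, housekeeping-normalized; gain/loss fit relative to DMSO baseline.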

[13] = read-out: NAD(P)H dehydrogenase [quinone] 1 (NQO1), NQO1 (gene 1728); assay: LTEA_HepaRG_NQO1: Life Technologies and Expression Analysis (LTEA) Assay for NAD(P)H dehydrogenase [quinone] 1 (NQO1) using HepaRG (AID 2283526)
Method in brief: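 Transcript induction or suppression is quantified by qRT-PCR in human HepaRG liver cells dosed for 48 hours. Eight half-log concentrations topping at 100 uM are used, with 0.5% DMSO as vehicle and baseline.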

[14] = read-out: Nuclear factor erythroid 2-related factor 2 (Homo sapiens) (UniProt Q16236); assay: LTEA_HepaRG_NFE2L2: Life Technologies and Expression Analysis (LTEA) Assay for Nuclear factor erythroid 2-related factor 2 (NFE2L2) Transcription Factor using HepaRG (AID 2283527)
Method in brief: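 HepaRG, 48 h dosing, 8-pt half-log series from 100 uM in 0.5% DMSO, duplicates. Read-out: NFE2L2 mRNA by qRT-PCR (ACTB/GAPDH/POLR2A normalization). Bidirectional curve fit vs DMSO baseline.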

[15] = read-out: succinate dehydrogenase complex iron sulfur subunit B (SDHB), SDHB (gene 6390); assay: LTEA_HepaRG_SDHB: Life Technologies and Expression Analysis (LTEA) Assay for succinate dehydrogenase complex iron sulfur subunit B (SDHB) using HepaRG (AID 2283528)
Method in brief: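 Readout is SDHB transcript level by qRT-PCR, normalised to three housekeeping genes and fitted bidirectionally against 0.5% DMSO vehicle. Human HepaRG cells were treated for 48 h at up to 100 uM.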

[16] = read-out: Signal transducer and activator of transcription 3 (Homo sapiens) (UniProt P40763); assay: LTEA_HepaRG_STAT3: Life Technologies and Expression Analysis (LTEA) Assay for Signal transducer and activator of transcription (STAT3) using HepaRG (AID 2283529)
Method in brief: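 HepaRG, 48 h exposure, 8-pt half-log series (top 100 uM), 0.5% DMSO vehicle, duplicates. Readout: STAT3 transcript by Fluidigm qRT-PCR, housekeeping-normalized; bidirectional fit vs DMSO baseline.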

[17] = read-out: solute carrier (SLCO1B1), SLCO1B1 (gene 10599); assay: LTEA_HepaRG_SLCO1B1: Life Technologies and Expression Analysis (LTEA) Assay for solute carrier (SLCO1B1) using HepaRG (AID 2283530)
Method in brief: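 SLCO1B1 transcript read by qRT-PCR (Fluidigm arrays), normalized to three housekeeping genes, after 48 h chemical exposure of HepaRG cells; bidirectional concentration-response fitting versus 0.5% DMSO baseline. Eight-point half-log series, maximum 100 uM.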

[18] = read-out: sulfotransferase 2A1 (SULT2A1), SULT2A1 (gene 6822); assay: LTEA_HepaRG_SULT2A1: Life Technologies and Expression Analysis (LTEA) Assay for sulfotransferase 2A1 (SULT2A1) using HepaRG (AID 2283531)
Method in brief: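 HepaRG, 48 h chemical exposure, 8-pt half-log curve from 100 uM in 0.5% DMSO, duplicates. Readout: TaqMan qRT-PCR of SULT2A1 mRNA, housekeeping-normalized. Bidirectional fit vs DMSO baseline.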

[19] = read-out: Transforming Growth Factor (TGFA), TGFA (gene 7039); assay: LTEA_HepaRG_TGFA: Life Technologies and Expression Analysis (LTEA) Assay for Transforming Growth Factor (TGFA) using HepaRG (AID 2283532)
Method in brief: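 qRT-PCR read-out of TGFA transcript, normalized to three housekeeping genes, fitted bidirectionally against 0.5% DMSO baseline. Human HepaRG cultures received chemicals for 48 h at eight half-log concentrations, top 100 uM.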

Measured: AC50

Sequence of Nuclear factor erythroid 2-related factor 2 (Homo sapiens) (Q16236 whole entry, looked up): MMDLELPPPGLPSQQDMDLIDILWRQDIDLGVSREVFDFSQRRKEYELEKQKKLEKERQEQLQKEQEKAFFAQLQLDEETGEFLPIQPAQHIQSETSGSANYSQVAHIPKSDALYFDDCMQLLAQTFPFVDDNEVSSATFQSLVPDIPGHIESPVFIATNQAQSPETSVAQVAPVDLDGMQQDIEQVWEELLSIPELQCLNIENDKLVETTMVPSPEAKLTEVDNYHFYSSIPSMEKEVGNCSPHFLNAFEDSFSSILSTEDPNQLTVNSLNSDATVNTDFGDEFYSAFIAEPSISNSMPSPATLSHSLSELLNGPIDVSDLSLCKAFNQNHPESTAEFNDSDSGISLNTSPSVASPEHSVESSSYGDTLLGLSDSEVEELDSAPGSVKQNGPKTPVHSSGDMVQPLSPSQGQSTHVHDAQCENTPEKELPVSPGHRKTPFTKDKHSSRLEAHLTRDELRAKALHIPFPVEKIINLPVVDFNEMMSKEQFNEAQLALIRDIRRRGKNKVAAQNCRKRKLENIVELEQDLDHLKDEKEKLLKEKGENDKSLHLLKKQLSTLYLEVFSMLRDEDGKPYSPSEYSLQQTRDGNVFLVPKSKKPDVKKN
Sequence of Signal transducer and activator of transcription 3 (Homo sapiens) (P40763 whole entry, looked up): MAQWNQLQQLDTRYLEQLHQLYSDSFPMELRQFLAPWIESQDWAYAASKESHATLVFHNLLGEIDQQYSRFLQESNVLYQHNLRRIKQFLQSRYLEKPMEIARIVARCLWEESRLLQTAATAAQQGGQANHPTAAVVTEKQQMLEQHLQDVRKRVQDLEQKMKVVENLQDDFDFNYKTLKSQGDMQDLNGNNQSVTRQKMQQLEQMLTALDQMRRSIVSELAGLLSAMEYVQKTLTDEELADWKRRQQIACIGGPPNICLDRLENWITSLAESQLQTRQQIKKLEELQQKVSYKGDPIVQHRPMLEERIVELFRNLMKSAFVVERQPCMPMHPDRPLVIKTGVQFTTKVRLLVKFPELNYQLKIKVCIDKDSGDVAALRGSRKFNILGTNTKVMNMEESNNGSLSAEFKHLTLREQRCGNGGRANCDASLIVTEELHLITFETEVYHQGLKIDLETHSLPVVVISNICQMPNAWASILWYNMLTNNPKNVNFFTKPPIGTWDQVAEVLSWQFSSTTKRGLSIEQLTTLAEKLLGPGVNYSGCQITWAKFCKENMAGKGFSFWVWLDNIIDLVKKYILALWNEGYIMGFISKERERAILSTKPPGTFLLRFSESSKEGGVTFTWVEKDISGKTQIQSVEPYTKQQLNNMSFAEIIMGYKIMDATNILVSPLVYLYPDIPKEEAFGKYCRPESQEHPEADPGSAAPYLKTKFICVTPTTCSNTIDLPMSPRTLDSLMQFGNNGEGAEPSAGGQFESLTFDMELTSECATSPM

Cn1c(=O)cc(Oc2ccc(F)cc2F)c2cnc(NCC(C)(C)O)nc21
active: [3] 9.98 µM | [6] 22.1 µM | [7] 22.1 µM | [14] 1.3 µM
inactive: [1] | [2] | [4] | [5] | [8] | [9] | [10] | [11] | [12] | [13] | [15] | [16] | [17] | [18] | [19]

Cc1ccc(C)c(O)c1
inactive: [1] | [3] | [4] | [5] | [6] | [7] | [8] | [9] | [10] | [11] | [12] | [13] | [14] | [15] | [16] | [17] | [18] | [19]

O=C(O)c1cc(N=Nc2ccc(S(=O)(=O)Nc3ccccn3)cc2)ccc1O
inactive: [1] | [3] | [4] | [5] | [6] | [7] | [8] | [9] | [10] | [11] | [12] | [13] | [14] | [15] | [16] | [17] | [18]

O=c1[nH]c2ccc(S(=O)CCN3CCC(Cc4ccc(F)cc4)CC3)cc2o1 (stereo not drawn)
inactive: [1] | [4] | [5] | [7] | [9] | [10] | [13] | [14] | [16] | [17] | [18] | [19]
active: [2] 82 µM | [3] 59.5 µM | [6] 17.3 µM | [8] 50 µM | [11] 67.2 µM | [12] 14.7 µM | [15] 50 µM

Cc1c(-c2cccnc2)c2ccccc2n1CCCCC(=O)O
inactive: [1] | [3] | [4] | [5] | [6] | [7] | [8] | [9] | [10] | [13] | [14] | [15] | [16] | [17] | [18] | [19]
active: [12] 27.6 µM

Nc1nc2ncc(CNc3ccc(C(=O)N[C@@H](CCC(=O)O)C(=O)O)cc3)nc2c(=O)[nH]1
inactive: [1] | [3] | [4] | [5] | [6] | [7] | [8] | [9] | [10] | [11] | [12] | [13] | [14] | [15] | [16] | [17] | [18] | [19]
